Results filed as inconclusive are left out. The source made the active and inactive calls. Calls come from the whole dose curve; as a rule, active = well fitted cell-killing curve with a large enough effect; inconclusive = small, poorly fitted or top-dose-only effect, or effect the other way; inactive = flat fitted curve, though single readings scatter.
Assays:
Experiment in all cases: Primary qHTS to identify gynecologic anti-cancer compounds using libraries of approved drugs and bioactive compounds (AID 1345084); note: nearly all actives have a fitted effect of over 55% in size
[1] = system: C33A; conditions: Gynecologic cancer cell panel viability, ATPlite luminescence, 48 h; series mostly up to 57.5 µM
Outline: (§1)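 Cells, 1,000 per well, plated 16 h, then exposed 48 h at 37 C to compounds. Viability by ATPlite luminescence after 15 min at room temperature.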

[2] = system: CASKI; conditions: Gynecologic cancer cell panel viability, ATPlite luminescence, 48 h; series mostly up to 57.5 µM
Outline: as §1

[3] = system: Es-2; conditions: Gynecologic cancer cell panel viability, ATPlite luminescence, 48 h; series mostly up to 57.5 µM
Outline: as §1

[4] = system: HeLa; conditions: Gynecologic cancer cell panel viability, ATPlite luminescence, 48 h; series mostly up to 57.5 µM
Outline: as §1

[5] = system: Hek293T; conditions: Gynecologic cancer cell panel viability, ATPlite luminescence, 48 h, control line for the selectivity index; series mostly up to 57.5 µM
Outline: as §1

[6] = system: JEG-3; conditions: Gynecologic cancer cell panel viability, ATPlite luminescence, 48 h; series mostly up to 57.5 µM
Outline: as §1

[7] = system: OV90; conditions: Gynecologic cancer cell panel viability, ATPlite luminescence, 48 h; series mostly up to 57.5 µM
Outline: as §1

[8] = system: PA-1; conditions: Gynecologic cancer cell panel viability, ATPlite luminescence, 48 h; series mostly up to 57.5 µM
Outline: as §1

[9] = system: SKOV3; conditions: Gynecologic cancer cell panel viability, ATPlite luminescence, 48 h; series mostly up to 57.5 µM
Outline: as §1

[10] = system: Tov-21-G; conditions: Gynecologic cancer cell panel viability, ATPlite luminescence, 48 h; series mostly up to 57.5 µM
Outline: as §1

[11] = system: Tov112D; conditions: Gynecologic cancer cell panel viability, ATPlite luminescence, 48 h; series mostly up to 57.5 µM
Outline: as §1

[12] = system: CAOV3; conditions: Gynecologic cancer cell panel viability, ATPlite luminescence, 48 h; series mostly up to 57.5 µM
Outline: as §1
% is set by controls: 0 for no effect and ±100 for the full control effect.

COC(=O)[C@H](O)[C@H]1C(C)(C)[C@H](OC(C)=O)[C@@]2(O)C(=O)[C@]1(C)C1CC[C@]3(C)C(CC(=O)O[C@H]3c3ccoc3)[C@]13O[C@@H]32 (stereo not given in full)
inactive: Potency [1] | outcome [2] | Potency [3] | Potency [4] | Potency [5] | Potency [6] | Potency [7] | Potency [8] | Potency [9] | Potency [10] | Potency [11]

CO[C@H]1c2cc(C(C)C)c(O)c(O)c2[C@@]23CCCC(C)(C)C2[C@@H]1OC3=O (stereo not given in full)
inactive: Potency [1] | outcome [2] | Potency [3] | Potency [4] | Potency [5] | Potency [6] | Potency [7] | Potency [8] | Potency [9] | Potency [10] | Potency [11]

COc1ccc(Oc2c(Cl)cnn(C3c4ccccc4-c4ccccc43)c2=O)cc1
inactive: Potency [1] | outcome [2] | Potency [3] | Potency [4] | Potency [5] | Potency [6] | Potency [7] | Potency [8] | Potency [9] | Potency [10] | Potency [11]

Cc1ccc(-n2nc(C(C)(C)C)cc2NC(=O)Nc2cc(COc3cccnc3)[nH]n2)cc1
inactive: Potency [12] | outcome [2] | Potency [3] | Potency [4] | Potency [5] | Potency [6] | Potency [7] | Potency [9] | Potency [10] | Potency [11]

CC1(C)CC[C@]2(C(=O)O)CC[C@]3(C)C(=CCC4[C@@]5(C)CC[C@H](O[C@@H]6O[C@H](C(=O)O)[C@@H](O)[C@H](O[C@@H]7O[C@H](CO)[C@H](O)[C@H](O)[C@H]7O)[C@H]6O[C@@H]6O[C@H](CO)[C@@H](O)[C@H](O)[C@H]6O)C(C)(C)C5CC[C@]43C)[C@@H]2C1 (stereo not given in full)
inactive: activity change, negative = cytotoxicity [1] 4.15% [at 6.55 µM] | activity change, negative = cytotoxicity [2] 11.8% [at 6.55 µM] | activity change, negative = cytotoxicity [3] -0.476% [at 6.55 µM] | activity change, negative = cytotoxicity [4] -1.9% [at 6.55 µM] | activity change, negative = cytotoxicity [5] -0.735% [at 6.55 µM] | activity change, negative = cytotoxicity [6] 4.16% [at 6.55 µM] | activity change, negative = cytotoxicity [7] 8.65% [at 6.55 µM] | activity change, negative = cytotoxicity [8] 2.41% [at 6.55 µM] | activity change, negative = cytotoxicity [10] -6.57% [at 6.55 µM] | activity change, negative = cytotoxicity [11] -3.27% [at 6.55 µM]

c1ccc2c(Nc3nnc(-c4ccncc4)s3)cccc2c1
inactive: Potency [1] | outcome [2] | Potency [3] | Potency [4] | Potency [6] | Potency [8] | Potency [11]

CC(=O)/C=C/[C@H]1[C@](C)(O)[C@@H](O)[C@H](O)C2C(C)(C)CCC[C@@]21C (stereo not given in full)
inactive: Potency [12] | Potency [3] | Potency [7] | Potency [8] | Potency [9] | Potency [10] | Potency [11]

CC1(C)CC[C@]2(C(=O)OC3OC(CO)C(O)C(O)C3O)CC[C@]3(C)C(=CCC4[C@@]5(C)C[C@@H](O)[C@H](OC6OC(C(=O)O)C(O)C(O)C6O)C(C)(C)C5CC[C@]43C)[C@@H]2C1 (stereo not given in full)
inactive: activity change, negative = cytotoxicity [1] 5.49% [at 11.6 µM] | activity change, negative = cytotoxicity [2] 3.29% [at 11.6 µM] | activity change, negative = cytotoxicity [3] -0.905% [at 11.6 µM] | activity change, negative = cytotoxicity [4] 5.76% [at 11.6 µM] | activity change, negative = cytotoxicity [5] -2.17% [at 11.6 µM] | activity change, negative = cytotoxicity [6] 17.5% [at 11.6 µM] | activity change, negative = cytotoxicity [7] 1.98% [at 11.6 µM] | activity change, negative = cytotoxicity [8] 4.09% [at 11.6 µM] | activity change, negative = cytotoxicity [10] 3.24% [at 11.6 µM] | activity change, negative = cytotoxicity [11] 0.489% [at 11.6 µM]

C=C1C(O)CC2C(C(=O)O)=COC(OC3OC(CO)C(O)C(O)C3OC(=O)/C=C\c3ccc(O)cc3)C12 (stereo not given)
inactive: Potency [12] | outcome [2] | Potency [3] | Potency [4] | Potency [5] | Potency [6] | Potency [7] | Potency [8] | Potency [9] | Potency [10] | Potency [11]

O=C(Cc1ccc(Cl)cc1)Nc1cnccc1C(=O)O
inactive: Potency [12] | outcome [2] | Potency [3] | Potency [4] | Potency [5] | Potency [6] | Potency [7] | Potency [8] | Potency [9] | Potency [10] | Potency [11]

CC1(C)C[C@H]2C=C(C=O)[C@]3(C(=O)O)C[C@]3(C)[C@H]2C1
inactive: Potency [1] | outcome [2] | Potency [4] | Potency [5] | Potency [6] | Potency [7] | Potency [8] | Potency [10] | Potency [11]

Cc1cc(O[C@@H]2O[C@H](COC(=O)CC(=O)O)[C@@H](O)[C@H](O)[C@H]2O)c(C(C)C)cc1O
inactive: Potency [1] | outcome [2] | Potency [3] | Potency [4] | Potency [5] | Potency [6] | Potency [7] | Potency [8] | Potency [10] | Potency [11]

CC1(C)CC[C@]2(C(=O)O)CC[C@]3(C)C(=CCC4[C@@]5(C)C[C@@H](O)[C@H](O)[C@](C)(CO)C5CC[C@]43C)[C@@H]2[C@@H]1O (stereo not given in full)
inactive: outcome [2] | Potency [5] | Potency [7]

COCC1OC(n2cnc3c(=O)[nH]cnc32)C(O)C1O (stereo not given)
inactive: Potency [1] | outcome [2] | Potency [3] | Potency [4] | Potency [5] | Potency [6] | Potency [7] | Potency [8] | Potency [10] | Potency [11]

FC(F)(F)c1nnc2c(Sc3ccccc3)nc3ccc(Cl)cc3n12
inactive: Potency [1] | outcome [2] | Potency [4] | Potency [5] | Potency [6] | Potency [7] | Potency [8] | Potency [10] | Potency [11]

From PubChem BioAssay (NCATS)
